Source: PubChem BioAssay AID492960 (National Center for Advancing Translational Sciences (NCATS), 2010)
Results filed as inconclusive are left out. Activity calls are given as the source filed them. Calls come from the whole dose curve; as a rule, active = well fitted curve in the direction sought with a large enough effect; inconclusive = small, poorly fitted or top-dose-only effect, or effect the other way, or another doubt; inactive = no such curve, though single readings can be large or run the other way.

Experiment: Secondary Assay for lipid storage modulators: HepG2 cell LDSA assay for probe SAR
Details: HepG2 lipid droplet BODIPY, laser-scanning cytometry, 18-24 h; series mostly up to 46.1 µM; activity, negative = less lipid: at the top concentration
Excerpt: NIH Molecular Libraries Probe Production Centers Network [MLPCN] NIH Chemical Genomics Center [NCGC] MLPCN Grant: 1 R03 MH085686-01 Assay Submitter (PI): Beller, Mathias; Max-Planck-Institut fur Biophysikalische Chemie NCGC Assay Overview: Storing lipids as a reservoir for energy or the anabolism of elementary metabolites is a common feature of probably all cells and is conserved from bacteria to humans. The universal cellular lipid storage organelle is the so-called lipid storage droplet (LD). Although ubiquitous, LDs share a simple structure composed of a hydrophobic core that harbors the storage lipids, which is shielded by a droplet-specific phospholipid monolayer to which proteins are attached. The current model of LD biogenesis involves an incorporation of the lipid core into the membrane leaflets of the endoplasmic reticulum (ER) followed by a subsequent budding-like maturation of a LD, which ultimately pinches off. Once released, LD volume can increase by localized lipogenesis or fusion of existing droplet. Storage lipids are re-mobilized enzymatically by lipase activity. Lipase regulation in the adipocyte is heavily studied and involves multiple components including catecholamine signaling, the LD-associated proteins Perilipin and comparative gene identification (CGI-58) and at least two lipases named hormone sensitive lipase (HSL) and adipocyte triglyceride lipase (ATGL). LD regulation outside of the adipocyte is poorly understood and only few components are known. However, there is an urgent need to learn more about ectopic fat depots as mislocalized storage of lipids, for example in the liver or muscle, is an eminent health problem associated with insulin resistance or the metabolic syndrome.
NCGC Assay Protocol Summary: The assay was performed with HepG2 cells, using an oleic acid feeding protocol similar to the S3 assay. We dispensed 4 uL of cells to give 700 cells/well into Greiner bio-one 1,536-well plates (black walled, clear bottom). Triacsin C (Sigma-Aldrich T-4540), an inhibitor of long-chain fatty acyl CoA synthetase that blocks synthesis of triglycerides, was used as a positive control for lipid under-storage using a final concentration of 20 uM. The orexin antagonist, SB408124 - previously identified to stimulate lipid over-storage, was used as a positive control for lipid over-storage using a final concentration of 20 uM. A total of 23 nL of compound solution of different concentrations were transferred to the assay plates using a Kalypsys pin tool equipped with a 1,536-pin array containing 10-nL slotted pins (FP1S10, 0.457-mm diameter, 50.8 mm long; V&P Scientific). One microliter of oleic acid was added (400 uM final concentration), and the plate was lidded with stainless steel rubber gasket lined lids containing pinholes. After 18-24 h incubation at […] and 95% humidity, 4 uL of the dyes BODIPY 493/503 (Molecular Probes) and the Cell Tracker Red CMTPX dye (Molecular Probes) were added to the wells to stain lipid droplets and enumerate cell number, respectively. Fluorescence was detected by excitation of the fluorophores with a 488-nm laser on an Acumen Explorer (TTP Lab Tech). The total intensity in channel 2 (500-530 nm) reflected lipid droplet accumulation. Cells were detected using channel 3 (575-640 nm) with 5-um width and 100-um depth filters. The ratio of the number of objects in PMT channel 2 over the number of objects in PMT channel 3 was also calculated. […]

Compound | activity, negative = less lipid | Potency
CCOC(=O)C1CCN(C(=O)C2(NC(=O)Nc3ccccc3Cl)CCCC2)CC1 | 32.5% (inactive) | –
CCOc1ccc(CCNC(=O)c2ccccc2)cc1OCC | -5.19% (inactive) | –
CCC/C=C/C/C=C/C=C/C=N/NN=O | – | 0.396 µM (active)
CCOc1ccc(CCNC(=O)c2ccc(C(=O)c3ccccc3)cc2)cc1OCC | 15.6% (inactive) | –
CCOc1ccc(CCNC(=O)c2ccc(Oc3ccccc3)cc2)cc1OCC | 33.8% (inactive) | –
